Neddyl block – inhibitors of cullin neddylation, primary screen, biochemical, TR-FRET, uHTS, NAE and Ubc12; NEDD8-conjugating enzyme Ubc12 (Homo sapiens) + NEDD8-activating enzyme E1 regulatory …; 0.58% of 360,000 active; inhibition, % at 25 µM; in the data active = inhibition above about 36%
SUMO1-SIM PPI – modulators of SUMO1 protein-protein interactions, primary screen, biochemical, uHTS | Small ubiquitin-related modifier 1 (Homo sapiens), P63165 | SUMO1 binding to a labelled peptide, TR-FRET, 1 h | inhibition, % at 20 µM | 0.33% of 360,000 active; in the data active = inhibition above about 37%
Target sequence (P63165 whole entry, looked up): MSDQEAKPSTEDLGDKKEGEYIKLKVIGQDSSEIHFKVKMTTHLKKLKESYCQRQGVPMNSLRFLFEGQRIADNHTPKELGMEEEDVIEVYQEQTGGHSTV
ATG4B inh – ATG4B protease inhibitors, primary screen, biochemical, fluorescence, uHTS | Cysteine protease ATG4B (Homo sapiens), Q9Y4P1 | ATG4B cleavage of LC3-PLA2, NBD-HPC fluorescence, 1 h | inhibition, % at 8.33 µM | 0.51% of 340,000 active | AID 504462, 2011; in the data active = inhibition above about 40%
Rin1 Abl inh – inhibitors of Rin1-Abl protein binding, primary screen, biochemical, TR-FRET | Tyrosine-protein kinase ABL1 (Homo sapiens) + Ras and Rab interactor 1 (Homo sapiens), … | inhibition, % at 7.35 µM | 0.4% of 360,000 active; in the data active = inhibition above about 5%, passing the limit was not always enough
ATG4B confirm – ATG4B protease inhibitors, retest, confirmation, biochemical, fluorescence, single concentration | shares compounds with ATG4B inh | ATG4B protease fluorescent substrate cleavage assay | inhibition, % at 8.33 µM | 92% of 320 active; in the data active = inhibition above about 39%
PLA2 counter – PLA2 enzyme inhibition, counter-screen for ATG4B inhibitor project, biochemical, single concentration, uHTS hits | inhibition, % at 8.33 µM | 66% of 1,600 active | AID 588402, 2011 | shares compounds with ATG4B inh | purified PLA2, NBD-C6-HPC fluorescence, 45 min; in the data active = inhibition above about 50%
Target sequence (P04054 whole entry, looked up): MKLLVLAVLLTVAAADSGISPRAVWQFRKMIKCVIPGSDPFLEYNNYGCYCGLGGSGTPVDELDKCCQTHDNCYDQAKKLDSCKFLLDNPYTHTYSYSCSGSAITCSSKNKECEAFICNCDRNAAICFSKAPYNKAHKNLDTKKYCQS
* hit, by the source's call; x = not tested or not shown. Sampled rows, rich in hits. Any-hit rate of the full collection: about 1.7%.

SMILES | Neddyl block | SUMO1-SIM PPI | ATG4B inh | Rin1 Abl inh | PLA2 counter | others
O=C(N/N=C/c1ccc(-c2ccc(Cl)c(C(=O)O)c2)o1)c1cc2c(ccc3ccccc32)o1 | x | 21 | 42* | -2 | 63*
O=C(Nc1ccc2nc(-c3cccs3)c(-c3cccs3)nc2c1)NC1CC1 | -51 | -12 | 72* | -4 | 81*
COc1cc(C(C)=O)ccc1OCC(=O)NCc1ccccc1CN1CCCC1 | 4 | -3 | x | 1 | x
CCCN(C(=O)CSc1nnc(-c2ccc3c(c2)OCO3)o1)C1CCS(=O)(=O)C1 (centres undefined) | -2 | 3 | x | -4 | x
COc1cc(/C=C2/C(=N)N3C=CSC3=NC2=O)ccc1OCCCOc1c(C)cccc1C | x | 2 | 49* | -1 | 37 | ATG4B confirm=57*
CC(=O)c1ccc(N2CCN(C(=O)CCCn3c(=S)[nH]c4cc5c(cc4c3=O)OCO5)CC2)cc1 | -207 | -7 | 45* | 3 | 61*
CC(C)S(=O)(=O)C1=NSC2=NC(=O)/C(=C\c3ccc(-c4ccccc4)o3)C(=N)N21 | 41* | 4 | 59* | 0 | 56*
COc1ccc(Br)cc1CNC(=O)C1CCCN(c2nc3ccccc3o2)C1 (centres undefined) | -3 | 0 | 64* | 0 | 68*
COc1ccc(C(=O)NCC(c2ccco2)N2CCOCC2)cc1 (centres undefined) | 5 | 11 | x | 2 | x
O=C(Nc1sc2c(c1C(=O)O)CCCC2)c1cccc(Cl)c1 | 24 | 9 | 42* | -1 | 51*
O=C(Nc1ccc(OC(F)(F)F)cc1)c1cc(S(=O)(=O)N2CCCCC2)ccc1N1CCOCC1 | -27 | -1 | x | -1 | x
O=C(NN=C1CCCCCC1)c1cn(-c2ccccc2)nc1-c1ccccc1 | -11 | -1 | 43* | 1 | 3 | ATG4B confirm=62*
CCc1ccc(-n2cccc2/C=C2/C(=N)N3C(=NC2=O)SN=C3S(C)(=O)=O)cc1 | 3 | -9 | 45* | -2 | 33 | ATG4B confirm=68*
NC(=O)C1CCN(C2=C(NS(=O)(=O)c3ccccc3)C(=O)c3ccccc3C2=O)CC1 | -77 | -50 | 9 | -7 | x
O=C1NC(=O)/C(=C\c2ccccc2Oc2ccc(F)c(F)c2)S1 | 1 | -3 | 57* | 1 | 48
O=Cc1cccc(OCc2cccc3ccccc23)c1 | -16 | 5 | 61* | -5 | 73*
O=C1Nc2cc(C(=O)N3CCc4ccccc4C3)ccc2S/C1=C\c1ccccc1 | 29 | -2 | 73* | -2 | 78*
O=C(O)c1c(-c2ccccc2)cnc2ccccc12 | -3 | 0 | x | 2 | x
Cc1ccc(S(=O)(=O)N2CC3C(=O)C[C@@H](c4ccccc4)N(S(=O)(=O)c4ccc(CCCOCCOCCNC(=O)OC(C)(C)C)cc4)C3CC2c2ccccc2)cc1 (some centres undefined) | 3 | 1 | x | x | x
CCCCCCOc1ccc(N2C(=O)CC(S/C(N)=N/N=C(\C)c3cccs3)C2=O)cc1 (centres undefined) | 2 | 2 | 49* | 2 | 5 | ATG4B confirm=61*
COc1ccc(-c2cc(C(F)(F)F)nc(SCc3cccc(C(=O)O)c3)n2)cc1 | -43 | 17 | 44* | 1 | 56*
CC1(C)C(/C=C/C=C/C=C/C=C2\N(CCCCS(=O)(=O)O)c3ccc4ccccc4c3C2(C)C)=[N+](CCCCS(=O)(=O)[O-])c2ccc3ccccc3c21 | 27 | 110* | 90* | 9 | 95*
COc1ccc(-c2ccc(C(=O)NCc3ccccc3)c3occc23)c(C)c1 | x | -2 | x | 3 | x
CCCCOc1ccc(-c2cc(C(=O)NNC(=S)NCC)c3ccccc3n2)cc1 | x | -4 | 47* | 1 | 58*
Cc1ccc(N=C2SC(C(=O)Nc3ccc(OC(F)(F)F)cc3)C(N)=C2C(=O)Nc2c(C)cc(C)cc2C)cc1 (centres undefined) | -30 | 1 | 62* | 5 | 61*
SMILES | Neddyl block | SUMO1-SIM PPI | ATG4B inh | Rin1 Abl inh | PLA2 counter | others
C[C@@H](CN1C2=NC[C@H](C)N2C[C@H]1Cc1ccc(O)cc1)NC(=O)CCC1CCCCC1 | -32 | 5 | -2 | 0 | x
CCCCN1C(=O)C(=O)NC[C@@H]1CCCCN | -3 | 0 | -1 | 3 | x
Cc1cc(C)nc(SCc2ccc(C(=O)N/N=C3\CC(C)CC(C)(C)C3)cc2)n1 (centres undefined) | -4 | -2 | 47* | -3 | 46 | ATG4B confirm=76*
O=C(Nc1cc(C(F)(F)F)ccc1F)C1Cc2c(-c3ccccc3Oc3ccccc3)ccnc2O1 (centres undefined) | 8 | -2 | x | -3 | x
CC(=O)Oc1ccc2nc(/C=C/c3ccc(C=O)cc3)oc(=O)c2c1 | 18 | -14 | 4 | 0 | x
COCCN1C(=O)CN(S(C)(=O)=O)CC1(C)C(=O)NCc1ccccc1 (centres undefined) | -2 | 0 | x | x | x
O=C(COC(=O)C1CCN(S(=O)(=O)c2ccc(Cl)c(C(F)(F)F)c2)CC1)NCC1CCCO1 (centres undefined) | 5 | -5 | x | -1 | x
C[C@@H]1CN([C@H](C)CO)C(=O)CCCn2nncc2CO[C@H]1CN(C)S(=O)(=O)c1ccc(C#N)cc1 | -1 | 3 | x | -4 | x
O=C(COC(=O)c1ccccc1Nc1ccccc1)c1ccccc1 | 15 | 2 | 53* | 0 | 52*
COc1ccc(C(=O)N/N=C/c2ccc(OC)c(COc3ccc(F)cc3)c2)cc1 | 14 | -4 | 0 | -3 | x
O=S(=O)(c1cccs1)N1CCN(c2ccccc2Cl)CC1 | -6 | 3 | 45* | 5 | 64*
COc1ccc(C(=O)c2cnc3ccccc3c2-c2ccccc2)cc1 | -13 | -5 | 72* | 1 | 83*
Clc1ccc(C=NNc2ccccn2)c(Cl)c1 | 8 | -5 | 2 | -1 | x
O=C1NC(=Nc2ccccc2)S/C1=C\c1cccn1-c1ccccc1 | -4 | -3 | 68* | -5 | 59*
O=C(NC1CCCCC1)N(CCN1CCCC1)Cc1cc2cc3c(cc2[nH]c1=O)OCCO3 | 29 | -5 | -12 | 0 | x
O=C(Nc1cccc(Cl)c1)c1cc(-c2ccco2)on1 | 22 | -2 | 2 | -3 | x
CCCc1cc(=O)[nH]c(SCc2cc(Cl)ccc2OC(F)F)n1 | -3 | -1 | 57* | 1 | 48 | ATG4B confirm=52*
CC(C)C[C@H]1CNC(=O)C(=O)N1C[C@H]1CCCN1C[C@H](CC(C)C)N1C[C@H](Cc2ccccc2)N(CCc2ccccc2)C(=O)C1=O | 5 | 0 | x | 2 | x
